# What was measured:
# Assay in all cases: DAPPL (digital affinity profiling via proximity ligation, sequencing); 10 mM Tris-HCl pH 7.5, 50 mM NaCl, 1 mM DTT, 4% glycerol, room temperature, 30 min; GST-TFs on glutathione beads, 16-mer random dsDNA library, 0.1% formaldehyde crosslink after washing; high values mean tight binding
# Settings in all cases: protein: recombinant; tags: N-terminal GST; dsDNA, one strand shown
# FLI1 = molecular target: T1, FLI1 (Homo sapiens, UniProt Q01543 1-452)
# T1 sequence: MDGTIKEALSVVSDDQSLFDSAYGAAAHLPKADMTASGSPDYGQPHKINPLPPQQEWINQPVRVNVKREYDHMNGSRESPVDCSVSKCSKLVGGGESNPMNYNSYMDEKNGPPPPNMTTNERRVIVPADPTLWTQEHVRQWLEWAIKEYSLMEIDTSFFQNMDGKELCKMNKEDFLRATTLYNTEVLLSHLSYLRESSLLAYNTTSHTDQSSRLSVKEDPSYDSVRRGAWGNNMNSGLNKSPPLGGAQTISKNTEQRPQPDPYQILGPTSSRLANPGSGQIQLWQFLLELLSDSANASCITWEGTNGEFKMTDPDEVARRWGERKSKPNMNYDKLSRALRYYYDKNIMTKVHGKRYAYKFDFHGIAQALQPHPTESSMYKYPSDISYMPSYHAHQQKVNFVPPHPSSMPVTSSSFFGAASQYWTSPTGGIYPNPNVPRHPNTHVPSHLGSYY
# In short: (§1)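 The binding signal reported is, for every hexamer, its read frequency for a factor over its read frequency for the tag-only sample. Reads came from pools of yeast-expressed, GST-fused human transcription factors on glutathione beads, barcoded with DNA and mixed with that sample, which were incubated with 200 nmole of a random double-stranded 16-mer DNA library in Tris/NaCl/DTT/glycerol buffer at room temperature for 30 min. After washing, the pools were crosslinked with 0.1% formaldehyde, proximity-ligated with BsaI/T4 ligase for 1 h at 37 °C, PCR-amplified and sequenced on an Illumina NextSeq500.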
# ELK1 = molecular target: T2, ELK1 (Homo sapiens, UniProt P19419 1-428)
# T2 sequence: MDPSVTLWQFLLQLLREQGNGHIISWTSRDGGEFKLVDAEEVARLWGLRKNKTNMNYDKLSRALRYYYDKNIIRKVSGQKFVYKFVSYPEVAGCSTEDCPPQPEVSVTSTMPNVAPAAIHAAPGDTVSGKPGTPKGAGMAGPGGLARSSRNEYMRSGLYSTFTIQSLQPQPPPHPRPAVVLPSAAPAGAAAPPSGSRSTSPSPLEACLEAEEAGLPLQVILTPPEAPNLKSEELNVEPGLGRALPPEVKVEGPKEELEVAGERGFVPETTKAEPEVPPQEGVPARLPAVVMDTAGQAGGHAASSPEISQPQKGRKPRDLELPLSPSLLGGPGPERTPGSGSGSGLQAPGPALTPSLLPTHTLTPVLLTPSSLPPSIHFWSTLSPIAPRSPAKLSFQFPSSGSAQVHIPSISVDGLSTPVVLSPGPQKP
# In short: as §1
# GABPA = molecular target: T3, GABPA (Homo sapiens, UniProt Q06546 1-454)
# T3 sequence: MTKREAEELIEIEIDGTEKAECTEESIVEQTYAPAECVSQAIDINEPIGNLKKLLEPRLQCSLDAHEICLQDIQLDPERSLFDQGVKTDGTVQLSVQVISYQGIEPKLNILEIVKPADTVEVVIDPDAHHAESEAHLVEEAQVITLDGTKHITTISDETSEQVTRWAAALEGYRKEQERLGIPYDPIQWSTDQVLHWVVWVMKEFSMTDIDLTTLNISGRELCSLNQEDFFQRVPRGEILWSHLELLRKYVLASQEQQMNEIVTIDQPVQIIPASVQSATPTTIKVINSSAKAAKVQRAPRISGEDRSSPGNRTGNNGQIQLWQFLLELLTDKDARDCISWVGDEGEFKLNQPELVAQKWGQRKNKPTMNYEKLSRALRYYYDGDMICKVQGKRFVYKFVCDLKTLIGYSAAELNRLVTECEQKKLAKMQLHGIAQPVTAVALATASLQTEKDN
# In short: as §1
# ERG = molecular target: T4, ERG (Homo sapiens, UniProt P11308 1-479)
# T4 sequence: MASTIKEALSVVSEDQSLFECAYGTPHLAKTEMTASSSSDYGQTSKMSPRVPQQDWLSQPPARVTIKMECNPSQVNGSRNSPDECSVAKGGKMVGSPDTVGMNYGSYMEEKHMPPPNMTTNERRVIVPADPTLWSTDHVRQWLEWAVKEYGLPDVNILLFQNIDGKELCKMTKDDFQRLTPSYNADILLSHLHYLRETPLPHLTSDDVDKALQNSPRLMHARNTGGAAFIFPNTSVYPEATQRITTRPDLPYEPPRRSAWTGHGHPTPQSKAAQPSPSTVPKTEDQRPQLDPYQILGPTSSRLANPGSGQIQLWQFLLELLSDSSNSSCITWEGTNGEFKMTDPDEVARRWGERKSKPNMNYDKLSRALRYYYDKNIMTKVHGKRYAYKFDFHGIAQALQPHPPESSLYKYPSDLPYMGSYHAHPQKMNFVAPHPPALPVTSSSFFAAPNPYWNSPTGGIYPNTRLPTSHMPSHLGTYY
# In short: as §1
# ELF1 = ELF1 (Homo sapiens, UniProt P32519 1-619)
# Chain of ELF1 (P32519 whole entry): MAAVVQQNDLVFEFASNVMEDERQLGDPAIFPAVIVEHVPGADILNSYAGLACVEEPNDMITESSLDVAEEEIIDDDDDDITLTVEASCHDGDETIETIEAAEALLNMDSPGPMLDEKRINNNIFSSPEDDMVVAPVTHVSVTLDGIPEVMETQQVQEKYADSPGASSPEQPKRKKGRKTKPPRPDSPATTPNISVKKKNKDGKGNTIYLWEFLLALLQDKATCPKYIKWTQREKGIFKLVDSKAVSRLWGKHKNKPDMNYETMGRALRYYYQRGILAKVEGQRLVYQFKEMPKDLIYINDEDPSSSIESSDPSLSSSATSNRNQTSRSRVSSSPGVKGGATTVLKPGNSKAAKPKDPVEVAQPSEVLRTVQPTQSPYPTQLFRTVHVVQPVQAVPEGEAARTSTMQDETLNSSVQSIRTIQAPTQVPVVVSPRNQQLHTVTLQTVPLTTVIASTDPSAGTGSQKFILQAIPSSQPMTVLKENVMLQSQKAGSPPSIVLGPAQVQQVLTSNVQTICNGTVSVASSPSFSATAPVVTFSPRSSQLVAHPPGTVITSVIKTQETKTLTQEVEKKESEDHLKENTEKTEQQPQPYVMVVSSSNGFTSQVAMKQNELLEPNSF
# In short: as §1
# EHF = molecular target: T5, EHF (Homo sapiens, UniProt Q9NZC4 1-300)
# T5 sequence: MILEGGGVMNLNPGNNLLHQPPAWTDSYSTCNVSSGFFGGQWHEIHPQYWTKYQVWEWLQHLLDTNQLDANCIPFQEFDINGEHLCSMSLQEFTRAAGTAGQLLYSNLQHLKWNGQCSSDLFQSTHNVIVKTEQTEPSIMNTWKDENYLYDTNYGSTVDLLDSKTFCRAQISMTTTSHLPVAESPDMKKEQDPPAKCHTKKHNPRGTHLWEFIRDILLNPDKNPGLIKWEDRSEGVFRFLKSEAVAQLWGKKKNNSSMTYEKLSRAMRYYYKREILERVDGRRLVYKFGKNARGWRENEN
# In short: as §1
# SPI1 = SPI1 (Homo sapiens, UniProt P17947 1-270)
# In short: as §1
# SPIB = SPIB (Homo sapiens, UniProt Q01892 1-262)
# Chain of SPIB (Q01892 whole entry): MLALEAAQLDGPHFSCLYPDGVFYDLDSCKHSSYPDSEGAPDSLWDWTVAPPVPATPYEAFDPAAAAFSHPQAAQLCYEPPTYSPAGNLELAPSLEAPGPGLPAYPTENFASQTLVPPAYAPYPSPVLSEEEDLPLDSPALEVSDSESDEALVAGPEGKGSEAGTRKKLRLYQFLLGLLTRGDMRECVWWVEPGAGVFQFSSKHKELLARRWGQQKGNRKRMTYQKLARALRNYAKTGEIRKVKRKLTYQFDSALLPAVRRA
# In short: as §1
# ELK3 = molecular target: T6, ELK3 (Homo sapiens, UniProt P41970 1-407)
# T6 sequence: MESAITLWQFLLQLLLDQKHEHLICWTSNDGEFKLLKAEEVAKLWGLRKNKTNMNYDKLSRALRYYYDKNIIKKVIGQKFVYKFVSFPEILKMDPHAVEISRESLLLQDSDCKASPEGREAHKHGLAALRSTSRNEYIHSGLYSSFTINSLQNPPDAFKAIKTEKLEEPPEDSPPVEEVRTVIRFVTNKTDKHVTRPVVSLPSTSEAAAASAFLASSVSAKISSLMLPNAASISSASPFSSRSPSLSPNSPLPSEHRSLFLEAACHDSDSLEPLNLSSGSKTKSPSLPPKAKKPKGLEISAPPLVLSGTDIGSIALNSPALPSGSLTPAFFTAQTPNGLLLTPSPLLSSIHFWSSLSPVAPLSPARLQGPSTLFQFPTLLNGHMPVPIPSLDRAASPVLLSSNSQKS
# In short: as §1
# FEV = molecular target: T7, FEV (Homo sapiens, UniProt Q99581 1-238)
# T7 sequence: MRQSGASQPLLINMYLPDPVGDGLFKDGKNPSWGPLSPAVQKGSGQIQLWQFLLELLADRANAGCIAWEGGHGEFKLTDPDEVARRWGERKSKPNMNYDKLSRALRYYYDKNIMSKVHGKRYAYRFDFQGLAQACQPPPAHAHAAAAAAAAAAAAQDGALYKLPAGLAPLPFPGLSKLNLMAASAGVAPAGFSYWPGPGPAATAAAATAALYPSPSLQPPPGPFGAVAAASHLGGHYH
# In short: as §1
sequence,measurement,setting,value
ATGGTG,binding signal,FLI1,"1.17 fold enrichment (6-mer frequency, TF over GST control)"
same,binding signal,ELK1,"1.27 fold enrichment (6-mer frequency, TF over GST control)"
same,binding signal,GABPA,"1.1 fold enrichment (6-mer frequency, TF over GST control)"
same,binding signal,ERG,"1.19 fold enrichment (6-mer frequency, TF over GST control)"
same,binding signal,ELF1,"1.13 fold enrichment (6-mer frequency, TF over GST control)"
same,binding signal,EHF,"1.17 fold enrichment (6-mer frequency, TF over GST control)"
same,binding signal,SPI1,"1.07 fold enrichment (6-mer frequency, TF over GST control)"
same,binding signal,SPIB,"1.01 fold enrichment (6-mer frequency, TF over GST control)"
same,binding signal,ELK3,"1.02 fold enrichment (6-mer frequency, TF over GST control)"
same,binding signal,FEV,"1.06 fold enrichment (6-mer frequency, TF over GST control)"

# From article PMC7862700, “An all-to-all approach to the identification of sequence-specific readers for epigenetic DNA modifications on cytosine”
